A short description of assay [1]: NCI Yeast Anticancer Drug Screen. Data for the rad50 strain (AID 155).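 Note: 0% = growth of vehicle-only cultures of the same strain.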 The conditions noted are these: S. cerevisiae rad50 strain growth inhibition, stronger effect = higher value. Summed up: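 Compounds were tested on a yeast strain with an engineered DNA damage repair alteration; the reported value is growth inhibition normalised to vehicle treatment.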
The nature of assay [2]: NCI Yeast Anticancer Drug Screen. Data for the mec2-1 strain (AID 157). As to conditions: S. cerevisiae mec2-1 strain, stronger effect = higher value. Summed up: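 Mutant yeast (mec2-1) grown with compound; growth inhibition relative to vehicle control reported.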
Assay [3] can be described thus: NCI Yeast Anticancer Drug Screen. Data for the sgs1 mgt1 strain (AID 161).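 Note: 0% = growth of cultures given vehicle only.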 The conditions noted are these: S. cerevisiae sgs1 mgt1 strain, stronger effect = higher value. Summed up:
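Percent growth inhibition was derived by comparing compound-exposed mutant yeast with vehicle-exposed cultures. The strain carries alterations in DNA damage repair.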

The nature of assay [4]: NCI Yeast Anticancer Drug Screen. Data for the cln2 rad14 strain (AID 165).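 Note: 0% = growth equal to vehicle treated cultures.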 The conditions noted are these: S. cerevisiae cln2 rad14 strain, stronger effect = higher value. Summed up:
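Readout is yeast growth inhibition versus vehicle-treated controls, using a strain with cln2 and rad14 alterations exposed to compound.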

Assay [5] is described as follows: NCI Yeast Anticancer Drug Screen. Data for the bub3 strain (AID 167). As to conditions: S. cerevisiae bub3 mutant strain, stronger effect = higher value. Summed up: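 Growth of a checkpoint-deficient yeast mutant is measured after compound exposure. Values represent inhibition relative to vehicle.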
Assay [6] in a line: NCI Yeast Anticancer Drug Screen. Data for the mlh1 rad18 strain (AID 175). As to conditions: S. cerevisiae mlh1 rad18 strain growth inhibition, stronger effect = higher value. Put shortly: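 Genetically defined yeast (DNA repair-deficient) exposed to compounds; growth inhibition determined relative to vehicle.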
The mark [7] stands for this setting: at 5.0 µM (retest, dose inferred, filed as 0.5).
[8] abbreviates: at 50.0 µM (retest, dose inferred, filed as 5.0).

We go through 10 molecules from PubChem BioAssay (NCI).

Each structure is given as a SMILES string. This is part of a sample that, as a whole, favours compounds with a hit. Of some 79,000 tested, about 15% had one in any assay. Unmarked numbers belong to inactive results. Calls of active or inactive are those of the source. Cut-off read from the data, not from the text of the source: active = growth inhibition above about 70%; inactive = the rest.

Consider `COC(=O)CCN1c2ccccc2Sc2ccccc21`, for which the growth inhibition was -14% in assay [1] (setting [7]); 38% in assay [1] (setting [8]); 48.8% in assay [1] (at 50.0 µM); -23% in assay [2] (setting [7]); 21% in assay [2] (setting [8]); 23.1% in assay [2] (at 50.0 µM). In addition, the growth inhibition in assay [3] (setting [7]) was -13%; in assay [3] (setting [8]), 30%; in assay [3] (at 50.0 µM) it was 47.5%; in assay [4] (setting [7]), 31%; in assay [4] (setting [8]), 42%; in assay [4] (at 50.0 µM), 23.4%. Further, the growth inhibition in assay [5] (setting [7]) is 16%; in assay [5] (setting [8]) it was 62%; in assay [5] (at 50.0 µM), 12.1%; in assay [6] (setting [7]), -15%; in assay [6] (setting [8]) it was 49%; in assay [6] (at 50.0 µM), 64.7%.

On to `C=C1CC2(CCS(=O)(=O)c3ccccc32)OC1=O` (stereo not given), for which the growth inhibition in assay [1] (setting [7]) is 2%; in assay [1] (setting [8]) it was 27%; in assay [1] (at 50.0 µM), 25.6%; in assay [2] (setting [7]), 5%; in assay [2] (setting [8]), 35%; in assay [2] (at 50.0 µM), 60.6%. For the same molecule, the growth inhibition in assay [3] (setting [7]) was 7%; in assay [3] (setting [8]), 37%; in assay [3] (at 50.0 µM), 69%; in assay [4] (setting [7]), 6%; in assay [4] (setting [8]), 15%; in assay [4] (at 50.0 µM) it was 36.6%. Besides, the growth inhibition in assay [5] (setting [7]) is 2%; in assay [5] (setting [8]) it was 47%; in assay [5] (at 50.0 µM) it was 46.6%; in assay [6] (setting [7]), 2%; in assay [6] (setting [8]) it was 49%; in assay [6] (at 50.0 µM) it was 48.9%.

As to `O=C(c1cccs1)N(C(=S)N1CCN(c2ccccn2)CC1)C1CCCCC1`, the growth inhibition was 4% in assay [1] (setting [7]); 66% in assay [1] (setting [8]); 54.5% in assay [1] (at 50.0 µM); -8% in assay [2] (setting [7]); 61% in assay [2] (setting [8]); 54.8% in assay [2] (at 50.0 µM). Moreover, the growth inhibition in assay [3] (setting [7]) is 8%; in assay [3] (setting [8]), 31%; in assay [3] (at 50.0 µM), 67.2%; in assay [4] (setting [7]), 15%; in assay [4] (setting [8]) it was 44%; in assay [4] (at 50.0 µM), 38.8%. The growth inhibition in assay [5] (setting [7]) is 2%; in assay [5] (setting [8]) it was 31%; in assay [5] (at 50.0 µM), 68.6%; in assay [6] (setting [7]), 8%; in assay [6] (setting [8]), 29%; in assay [6] (at 50.0 µM) it was 49.6%.

In the case of `O=C1c2cc([N+](=O)[O-])cc3cc([N+](=O)[O-])cc(c23)C(=O)N1CCCNCCNCCCN1C(=O)c2cc([N+](=O)[O-])cc3cc([N+](=O)[O-])cc(c23)C1=O`, the growth inhibition in assay [1] (setting [7]) is 85% (active); in assay [1] (setting [8]), 93% (active); in assay [1] (at 50.0 µM) it was 61%; in assay [2] (setting [7]), 32%; in assay [2] (setting [8]), 96% (active); in assay [2] (at 50.0 µM), 77.4% (active). Besides, the growth inhibition in assay [3] (setting [7]) was 93% (active); in assay [3] (setting [8]), 94% (active); in assay [3] (at 50.0 µM), 80.9% (active); in assay [4] (setting [7]) it was 22%; in assay [4] (setting [8]), 92% (active); in assay [4] (at 50.0 µM), 83% (active). Moreover, the growth inhibition in assay [5] (setting [7]) was 9%; in assay [5] (setting [8]), 95% (active); in assay [5] (at 50.0 µM), 83.7% (active); in assay [6] (setting [7]), 66%; in assay [6] (setting [8]), 91% (active); in assay [6] (at 50.0 µM) it was 77.3% (active).

With `COc1ccc(N=Cc2ccccc2O)cc1`, the growth inhibition in assay [1] (setting [7]) is -9%; in assay [1] (setting [8]) it was -57%; in assay [1] (at 50.0 µM), 8.1%; in assay [2] (setting [7]), 0%; in assay [2] (setting [8]) it was -33%; in assay [2] (at 50.0 µM), -8%. For the same molecule, the growth inhibition was -8% in assay [3] (setting [7]); -36% in assay [3] (setting [8]); 2.65% in assay [3] (at 50.0 µM); -4% in assay [4] (setting [7]); -24% in assay [4] (setting [8]); 40.9% in assay [4] (at 50.0 µM). Besides, the growth inhibition in assay [5] (setting [7]) was -27%; in assay [5] (setting [8]) it was -118%; in assay [5] (at 50.0 µM), -5.25%; in assay [6] (setting [7]), -7%; in assay [6] (setting [8]), -45%; in assay [6] (at 50.0 µM), -26.1%.

For `C1=NN(c2ccccc2)C2c3ccccc3CCCC12` (stereo not given), the growth inhibition in assay [1] (setting [7]) was 8%; in assay [1] (setting [8]) it was 98% (active); in assay [1] (at 50.0 µM) it was 99.2% (active); in assay [2] (setting [7]) it was 18%; in assay [2] (setting [8]), 99% (active); in assay [2] (at 50.0 µM), 98.7% (active). Besides, the growth inhibition is 8% in assay [3] (setting [7]); 99% (active) in assay [3] (setting [8]); 99% (active) in assay [3] (at 50.0 µM); -4% in assay [4] (setting [7]); 98% (active) in assay [4] (setting [8]); 98.8% (active) in assay [4] (at 50.0 µM). Also, the growth inhibition in assay [5] (setting [7]) is 5%; in assay [5] (setting [8]), 99% (active); in assay [5] (at 50.0 µM) it was 99.1% (active); in assay [6] (setting [7]), -2%; in assay [6] (setting [8]) it was 99% (active); in assay [6] (at 50.0 µM) it was 98.7% (active).

`O=c1[nH]c2ccc([N+](=O)[O-])c(Cl)c2c2ccccc12`: the growth inhibition in assay [1] (setting [7]) was 74% (active); in assay [1] (setting [8]), 97% (active); in assay [1] (at 50.0 µM) it was 9.1%; in assay [2] (setting [7]), 21%; in assay [2] (setting [8]), 98% (active); in assay [2] (at 50.0 µM) it was 12.3%. Also, the growth inhibition in assay [3] (setting [7]) is 38%; in assay [3] (setting [8]), 98% (active); in assay [3] (at 50.0 µM), 9%; in assay [4] (setting [7]), 9%; in assay [4] (setting [8]) it was 95% (active); in assay [4] (at 50.0 µM), -46.8%. Further, the growth inhibition in assay [5] (setting [7]) was 19%; in assay [5] (setting [8]), 97% (active); in assay [5] (at 50.0 µM) it was 1.05%; in assay [6] (setting [7]), 70% (active); in assay [6] (setting [8]), 96% (active); in assay [6] (at 50.0 µM), 39.9%.

Turning to `NC(Cc1ccccc1)c1ccc2cccc3c2c1CC3` (stereo not given), the growth inhibition is -5% in assay [1] (setting [7]); 4% in assay [1] (setting [8]); 0.3% in assay [1] (at 50.0 µM); -5% in assay [2] (setting [7]); 8% in assay [2] (setting [8]); 33.8% in assay [2] (at 50.0 µM). The growth inhibition in assay [3] (setting [7]) was -2%; in assay [3] (setting [8]) it was 25%; in assay [3] (at 50.0 µM) it was 5.55%; in assay [4] (setting [7]), -6%; in assay [4] (setting [8]), -1%; in assay [4] (at 50.0 µM) it was -4.25%. Further, the growth inhibition in assay [5] (setting [7]) was -2%; in assay [5] (setting [8]), 9%; in assay [5] (at 50.0 µM) it was 21.1%; in assay [6] (setting [7]), -2%; in assay [6] (setting [8]) it was 34%; in assay [6] (at 50.0 µM) it was 51.5%.

`c1ccc([P+](c2ccccc2)(c2ccccc2)C2CCCCO2)cc1` (stereo not given): the growth inhibition in assay [1] (setting [7]) is 17%; in assay [1] (setting [8]), 74% (active); in assay [1] (at 50.0 µM), 67.8%; in assay [2] (setting [7]) it was -4%; in assay [2] (setting [8]), 83% (active); in assay [2] (at 50.0 µM), 83.2% (active). Also, the growth inhibition in assay [3] (setting [7]) is 4%; in assay [3] (setting [8]), 69%; in assay [3] (at 50.0 µM) it was 35.1%; in assay [4] (setting [7]), -2%; in assay [4] (setting [8]), 77% (active); in assay [4] (at 50.0 µM) it was 49.5%. Further, the growth inhibition is 5% in assay [5] (setting [7]); 77% (active) in assay [5] (setting [8]); 54% in assay [5] (at 50.0 µM); 1% in assay [6] (setting [7]); 61% in assay [6] (setting [8]); 81.1% (active) in assay [6] (at 50.0 µM).

For `N#Cc1c(Cl)nnc(-c2ccccc2)c1-c1ccccc1`, the growth inhibition is 6% in assay [1] (setting [7]); 81% (active) in assay [1] (setting [8]); 89.3% (active) in assay [1] (at 50.0 µM); 8% in assay [2] (setting [7]); 84% (active) in assay [2] (setting [8]); 92.2% (active) in assay [2] (at 50.0 µM). Besides, the growth inhibition in assay [3] (setting [7]) is -8%; in assay [3] (setting [8]), 83% (active); in assay [3] (at 50.0 µM), 92.8% (active); in assay [4] (setting [7]), -1%; in assay [4] (setting [8]), 66%; in assay [4] (at 50.0 µM), 93.8% (active). Also, the growth inhibition in assay [5] (setting [7]) was 1%; in assay [5] (setting [8]), 91% (active); in assay [5] (at 50.0 µM) it was 93.5% (active); in assay [6] (setting [7]), 4%; in assay [6] (setting [8]) it was 91% (active); in assay [6] (at 50.0 µM) it was 93.6% (active).
